PubChem BioAssay (EPA / NIEHS)
Inconclusive results are not listed. The source made the active and inactive calls. Rule for the calls, unless noted: active = hit-call score of the fitted dose curve at least 0.9, where 1 is the maximum; inconclusive = response in the unintended direction; inactive = score below 0.9.

Experiments:
[1] = molecular target: Peroxisome proliferator-activated receptor gamma (Homo sapiens) (UniProt P37231); assay: ATG_PPARg_TRANS: Attagene TRANS-FACTORIAL HepG2 Assay for human Peroxisome Proliferator-activated Receptor-gamma (PPARg) (AID 2283007)
Summary of the method: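 Transient transfection of HepG2 with GAL4-UAS-driven reporter units; chemical dosing 24 h; total RNA → oligo(dT) RT → PCR with reporter primers → 6-FAM primer extension → HpaI digest 2 h 37 C → capillary electrophoresis. Positive direction vs DMSO.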

[2] = molecular target: Retinoic acid receptor RXR-alpha (Homo sapiens) (UniProt P19793); assay: OT_NURR1_NURR1RXRa_0480: Odyssey Thera (OT) 8-hour HEK293T Protein Complementation Assay for Nurr1/retinoid X receptor (RXR) (AID 2283385)
Summary of the method: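 8 h compound exposure, HEK293T; Nurr1/RXRα fragment complementation; fluorescence intensity; positive fitting direction vs DMSO baseline.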

[3] = molecular target: Retinoic acid receptor RXR-alpha (Homo sapiens) (UniProt P19793); assay: OT_NURR1_NURR1RXRa_1440: Odyssey Thera (OT) 24-hour HEK293T Protein Complementation Assay for Nurr1/retinoid X receptor (RXR) (AID 2283386)
Summary of the method: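 Interaction of Nurr1 with RXRα brings fused reporter fragments together in human HEK293T cells, restoring a functional reporter. Fluorescence intensity is measured 24 h after chemical treatment, and values are analysed in the positive direction against DMSO.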

[4] = molecular target: Peroxisome proliferator-activated receptor gamma (Homo sapiens) (UniProt P37231); assay: OT_PPARg_PPARgSRC1_0480: Odyssey Thera (OT) 8-hour Protein-Complementation Assay for Peroxisome Proliferator-activated Receptor Gamma / SRC-1 Co-activator (AID 2283387);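 note: nuclear to cytoplasmic split Venus YFP fluorescence ratio reporting PPARg SRC-1 interaction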
Summary of the method: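 Protein-fragment complementation in HEK293T: Venus YFP halves (residues 1-158, 159-239, mutated to IFP1/IFP2) fused to PPARg/SRC-1. 8 h exposure; N/C ratio at 488 nm; DMSO negative control.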

[5] = molecular target: Peroxisome proliferator-activated receptor gamma (Homo sapiens) (UniProt P37231); assay: OT_PPARg_PPARgSRC1_1440: Odyssey Thera (OT) 24-hour Protein-Complementation Assay for Peroxisome Proliferator-activated Receptor Gamma/ SRC-1 Co-activator (AID 2283388);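 note: nuclear to cytoplasmic ratio of reconstituted Venus YFP fluorescence in fixed imaged cells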
Summary of the method: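 Cells carrying the PPARg/SRC-1 fragment-complementation reporter receive compound for 24 hours, are fixed and counterstained with Draq5, then imaged. Increased nuclear relative to cytoplasmic YFP fluorescence above DMSO baseline indicates binding activity.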

[6] = ACEA_AR_agonist_AUC_viability: ACEA Biosciences xCELLigence Real-Time Cell Analysis on Androgen Receptor Agonism for Viability (AID 2283775)
Summary of the method: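 Real-time impedance tracking of 22Rv1 growth, readings every 5 min for 5 h then hourly; area-under-curve viability endpoint at 80 hours, relative to DMSO. Compounds at eight concentrations, 1:4 steps, top 100 uM, n = 2.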

[7] = ACEA_AR_antagonist_AUC_viability: ACEA Biosciences xCELLigence Real-Time Cell Analysis on Androgen Receptor Antagonism for Viability (AID 2283776);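 note: 22Rv1 human prostate cancer cells growing on impedance electrode plates; hits lower the growth signal relative to DMSO meaning cytotoxicity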
Summary of the method: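 22Rv1 prostate cells, continuous dosing up to 100 uM final (0.5% DMSO max), duplicate plates. Growth measured by impedance; AUC at 80 h, loss of signal vs DMSO.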

[8] = molecular target: human Peroxisome Proliferator-activated Receptor alpha (PPARa), PPARA (gene 5465) (UniProt Q07869); assay: ATG_PPARa_TRANS: Attagene TRANS-FACTORIAL HepG2 Assay for human Peroxisome Proliferator-activated Receptor alpha (PPARa) (AID 2283001);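 for AC50: potency for gain of reporter signal over DMSO so agonist or activator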
Summary of the method: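 Gain-of-signal endpoint: reporter mRNA induction relative to DMSO, detected by fluorescent RT-PCR and capillary electrophoresis. HepG2 cells transiently carried GAL4-UAS-driven reporter units plus NR-Gal4 fusion; exposure lasted 24 h.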

[9] = BSK_BT_PBMCCytotoxicity: PBMC Cytotoxicity Assessment in the BioMAP Diversity Plus: BT Assay (AID 2284225; active = hit-call score of the fitted dose curve at least 0.9, where 1 is the maximum; inactive = score below 0.9;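 note: PBMC viability measured by Alamar Blue dye reduction fluorescence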); conditions: primary human B cells with PBMC
Summary of the method: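 PBMC (75,000/well) pretreated with compound 1 h, then activated with SEB and TSST-1 (20 ng/mL each final), incubated 90 h; Alamar Blue added 6 h, fluorescence read at 546/580 nm. Fitted relative to DMSO.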

[10] = read-out: Secreted IgG (sIgG), gene 3500; assay: BSK_BT_sIgG: BioMAP Diversity Plus: BT Assay for Secreted IgG (sIgG) Biomarker Activity (AID 2284226; active = hit-call score of the fitted dose curve at least 0.9, where 1 is the maximum; inactive = score below 0.9); conditions: primary human B cells with PBMC
Summary of the method: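 Read-out: ELISA for secreted IgG after 24 h of chemical exposure in a B cell plus PBMC co-culture. Values reflect upward-direction fitting against DMSO negative controls.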

[11] = BSK_BT_Bcell_Proliferation: Viability Assessment in the BioMAP Diversity Plus: BT Assay for B cell Proliferation (AID 2284227; active = hit-call score of the fitted dose curve at least 0.9, where 1 is the maximum; inactive = score below 0.9); conditions: primary human B cells with PBMC
Summary of the method: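 SRB-based protein staining (0.1% SRB after 10% TCA fixation, 560 nm) quantifies proliferation in human B cells co-cultured with PBMC, 72 h post-dosing, with signal gain scored relative to DMSO negative control.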

[12] = read-out: Interleukin 6 (IL6), IL6 (gene 3569); assay: BSK_BT_xIL6: BioMAP Diversity Plus: BT Assay for Interleukin 6 (IL6) Biomarker Activity (AID 2284228; active = hit-call score of the fitted dose curve at least 0.9, where 1 is the maximum; inactive = score below 0.9); conditions: primary human B cells with PBMC
Summary of the method: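 IL-6 secretion measured (Luminex xMAP) in human primary B cell + PBMC co-culture at 24 h of chemical exposure; DMSO served as negative control and activity baseline, with curves fitted for increase.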

[13] = read-out: Interleukin 17A (IL17A), IL17A (gene 3605); assay: BSK_BT_xIL17A: BioMAP Diversity Plus: BT Assay for Interleukin 17A (IL17A) Biomarker Activity (AID 2284229; active = hit-call score of the fitted dose curve at least 0.9, where 1 is the maximum; inactive = score below 0.9); conditions: primary human B cells with PBMC
Summary of the method: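 Human primary B cells plus PBMC, treated 24 h with chemicals; supernatant IL-17A quantified on Luminex xMAP beads. Gain of signal over DMSO control scored as activity.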

[14] = read-out: Tumor necrosis factor (Homo sapiens) (UniProt P01375); assay: BSK_BT_xTNFa: BioMAP Diversity Plus: BT Assay for Tumor necrosis factor alpha (TNF-alpha) Biomarker Activity (AID 2284230; active = hit-call score of the fitted dose curve at least 0.9, where 1 is the maximum; inactive = score below 0.9); conditions: primary human B cells with PBMC
Summary of the method: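 Compounds were added to a B cell plus PBMC co-culture, and after 24 h secreted TNF-alpha was quantified with Luminex xMAP technology, with responses fitted upward from the DMSO control.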

[15] = read-out: Vascular cell adhesion molecule 1 (VCAM1), VCAM1 (gene 7412); assay: BSK_MyoF_VCAM1: BioMAP Diversity Plus: MyoF Assay for Vascular cell adhesion molecule 1 (VCAM1) Biomarker Activity (AID 2284231; active = hit-call score of the fitted dose curve at least 0.9, where 1 is the maximum; inactive = score below 0.9); conditions: primary human lung fibroblasts
Summary of the method: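 VCAM-1 levels, lung fibroblasts, ELISA, 24 h exposure, increase scored relative to DMSO.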

[16] = read-out: TIMP metallopeptidase inhibitor 1 (TIMP1), TIMP1 (gene 7076); assay: BSK_MyoF_TIMP1: BioMAP Diversity Plus: MyoF Assay for TIMP metallopeptidase inhibitor 1 (TIMP1) Biomarker Activity (AID 2284269; active = hit-call score of the fitted dose curve at least 0.9, where 1 is the maximum; inactive = score below 0.9); conditions: primary human lung fibroblasts
Summary of the method: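 Fibroblasts from human lung are dosed with chemical, cultured 24 h, and assayed for TIMP-1 by ELISA. Increases over the DMSO baseline are scored, with SRB total-protein staining run in parallel for cytotoxicity.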

[17] = molecular target: Oxysterols receptor LXR-beta (Homo sapiens) (UniProt P55055); assay: ATG_LXRb_TRANS: Attagene TRANS-FACTORIAL HepG2 Assay for human Liver X Receptor beta (LXRb) (AID 2282981); conditions: HepG2 Attagene TRANS GAL4-LXRb reporter, mRNA
Summary of the method: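 In this TRANS format, exogenous chimeric NR-Gal4 protein activity, not endogenous factors, drives reporter expression in transfected human HepG2 cells. Exposure lasted 24 h; reporter mRNA was read by fluorescent capillary electrophoresis.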

[18] = ATG_M_19_TRANS: Attagene TRANS-FACTORIAL HepG2 Assay for M19 Transcription Factor (Internal Marker) (AID 2282974); conditions: HepG2 Attagene TRANS-FACTORIAL M19 internal marker reporter
Summary of the method: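 Fluorescence of 6-FAM-labelled reporter cDNA fragments, separated by capillary electrophoresis, served as the readout. These derived from HepG2 cells carrying transfected GAL4-UAS reporter units after 24 h dosing, with DMSO as negative control.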

[19] = molecular target: human RAR-related Orphan Receptor gamma (RORg), RORC (gene 6097) (UniProt P51449); assay: ATG_RORg_TRANS: Attagene TRANS-FACTORIAL HepG2 Assay for human RAR-related Orphan Receptor gamma (RORg) (AID 2283011)
Summary of the method: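 Chimeric RORg-Gal4 transactivation in transfected HepG2; 24 h exposure; RT-PCR/capillary electrophoresis readout of reporter mRNA, DMSO baseline.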

Measured: AC50

Chain of Retinoic acid receptor RXR-alpha (Homo sapiens) (P19793 whole entry, looked up, the tested form may be a part): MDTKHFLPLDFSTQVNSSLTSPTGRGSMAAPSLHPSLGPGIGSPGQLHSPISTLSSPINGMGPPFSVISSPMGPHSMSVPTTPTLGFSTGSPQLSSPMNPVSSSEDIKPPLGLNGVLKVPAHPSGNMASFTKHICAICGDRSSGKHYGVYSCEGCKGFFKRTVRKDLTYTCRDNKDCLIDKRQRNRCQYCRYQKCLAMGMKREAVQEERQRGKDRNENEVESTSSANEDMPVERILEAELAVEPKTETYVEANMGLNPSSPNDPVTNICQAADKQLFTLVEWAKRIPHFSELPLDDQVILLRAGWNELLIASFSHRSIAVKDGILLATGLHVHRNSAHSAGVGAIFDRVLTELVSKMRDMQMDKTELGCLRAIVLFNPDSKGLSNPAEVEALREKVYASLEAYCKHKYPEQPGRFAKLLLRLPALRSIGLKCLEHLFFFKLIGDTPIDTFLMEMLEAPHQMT
Chain of Peroxisome proliferator-activated receptor gamma (Homo sapiens) (P37231 whole entry, looked up, the tested form may be a part): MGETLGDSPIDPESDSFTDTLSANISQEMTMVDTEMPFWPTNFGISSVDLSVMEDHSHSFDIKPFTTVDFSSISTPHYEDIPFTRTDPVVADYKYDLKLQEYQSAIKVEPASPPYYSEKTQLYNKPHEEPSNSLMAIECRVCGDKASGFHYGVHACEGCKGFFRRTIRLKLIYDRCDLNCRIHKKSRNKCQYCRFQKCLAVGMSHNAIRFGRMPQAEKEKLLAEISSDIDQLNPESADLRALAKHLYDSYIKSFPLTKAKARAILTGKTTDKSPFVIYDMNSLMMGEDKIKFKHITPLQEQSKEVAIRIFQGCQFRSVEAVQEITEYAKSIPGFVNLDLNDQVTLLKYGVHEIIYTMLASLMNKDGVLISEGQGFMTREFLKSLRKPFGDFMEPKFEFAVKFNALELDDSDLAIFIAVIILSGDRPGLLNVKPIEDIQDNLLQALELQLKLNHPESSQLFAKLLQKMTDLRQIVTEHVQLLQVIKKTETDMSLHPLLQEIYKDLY
Chain of human Peroxisome Proliferator-activated Receptor alpha (PPARa), PPARA (gene 5465) (Q07869 whole entry, looked up, the tested form may be a part): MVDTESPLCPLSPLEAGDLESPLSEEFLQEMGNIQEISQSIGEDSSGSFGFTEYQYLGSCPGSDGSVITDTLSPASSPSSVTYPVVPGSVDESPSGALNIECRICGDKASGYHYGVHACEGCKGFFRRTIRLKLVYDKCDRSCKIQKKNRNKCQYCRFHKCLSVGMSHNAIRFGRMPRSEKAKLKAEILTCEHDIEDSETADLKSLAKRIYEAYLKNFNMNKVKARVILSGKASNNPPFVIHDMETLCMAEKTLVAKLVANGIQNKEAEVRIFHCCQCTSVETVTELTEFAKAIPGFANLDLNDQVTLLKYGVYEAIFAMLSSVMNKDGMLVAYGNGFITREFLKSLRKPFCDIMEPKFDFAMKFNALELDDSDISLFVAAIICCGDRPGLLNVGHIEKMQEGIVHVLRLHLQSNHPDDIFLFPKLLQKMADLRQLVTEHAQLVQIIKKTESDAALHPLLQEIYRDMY
Chain of Oxysterols receptor LXR-beta (Homo sapiens) (P55055 whole entry, looked up, the tested form may be a part): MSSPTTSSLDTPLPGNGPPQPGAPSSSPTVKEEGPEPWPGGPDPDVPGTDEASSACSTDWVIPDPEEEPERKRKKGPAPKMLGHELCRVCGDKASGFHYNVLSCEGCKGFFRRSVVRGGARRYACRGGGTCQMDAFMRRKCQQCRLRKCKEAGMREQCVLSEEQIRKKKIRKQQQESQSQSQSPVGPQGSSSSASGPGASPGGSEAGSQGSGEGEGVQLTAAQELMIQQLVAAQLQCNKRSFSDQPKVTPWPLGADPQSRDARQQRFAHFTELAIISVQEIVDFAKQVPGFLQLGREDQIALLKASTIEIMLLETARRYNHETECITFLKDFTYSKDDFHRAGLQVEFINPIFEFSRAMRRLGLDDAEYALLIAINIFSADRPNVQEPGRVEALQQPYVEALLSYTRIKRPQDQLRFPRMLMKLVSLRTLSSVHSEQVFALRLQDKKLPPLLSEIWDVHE
Chain of Tumor necrosis factor (Homo sapiens) (P01375 whole entry, looked up): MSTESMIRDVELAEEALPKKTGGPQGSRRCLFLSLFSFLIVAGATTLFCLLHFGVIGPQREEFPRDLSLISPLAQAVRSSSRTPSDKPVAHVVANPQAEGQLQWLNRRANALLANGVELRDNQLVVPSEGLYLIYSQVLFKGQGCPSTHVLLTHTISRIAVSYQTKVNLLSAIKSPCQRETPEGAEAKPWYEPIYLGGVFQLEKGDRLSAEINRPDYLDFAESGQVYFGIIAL
Chain of human RAR-related Orphan Receptor gamma (RORg), RORC (gene 6097) (P51449 whole entry, looked up, the tested form may be a part): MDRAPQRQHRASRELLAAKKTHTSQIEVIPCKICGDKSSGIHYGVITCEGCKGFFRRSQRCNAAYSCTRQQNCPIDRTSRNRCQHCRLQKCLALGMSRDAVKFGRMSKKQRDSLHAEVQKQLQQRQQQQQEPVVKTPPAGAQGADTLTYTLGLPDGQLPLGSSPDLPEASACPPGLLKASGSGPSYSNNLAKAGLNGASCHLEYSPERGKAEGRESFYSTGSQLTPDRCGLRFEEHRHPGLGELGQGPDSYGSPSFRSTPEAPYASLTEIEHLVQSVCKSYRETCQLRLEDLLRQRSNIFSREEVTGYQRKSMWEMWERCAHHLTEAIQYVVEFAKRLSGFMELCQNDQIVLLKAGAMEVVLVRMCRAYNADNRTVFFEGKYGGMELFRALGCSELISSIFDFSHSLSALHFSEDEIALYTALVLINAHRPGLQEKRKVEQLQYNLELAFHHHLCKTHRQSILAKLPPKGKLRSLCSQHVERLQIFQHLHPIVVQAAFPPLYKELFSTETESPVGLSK

C[Si](C)(C)O[Si](C)(C)O[Si](C)(C)C
inactive: [1] | [2] | [3] | [4] | [5] | [6] | [7]

CC[N+](CC)(CC(=O)Nc1c(C)cccc1C)Cc1ccccc1
inactive: [8] | [1] | [2] | [3] | [4] | [5] | [9] | [10] | [11] | [12] | [13] | [14] | [15] | [16]

CCCN[C@H]1CCc2nc(N)sc2C1
inactive: [17]

COc1ccc2ccccc2c1
inactive: [18] | [8]

CCCCCC[C@@H](O)C/C=C\CCCCCCCC(=O)O
active: [8] 8.72 µM | [1] 27.4 µM
inactive: [17] | [2] | [3] | [4] | [5] | [6] | [7]

CCCCCCCCCC/C=C/C1CC(=O)OC1=O (stereo not drawn)
inactive: [18] | [19] | [9] | [10] | [11] | [12] | [13] | [14] | [15] | [16]
